PubChem BioAssay
For part of these data: Results with a measured potency or affinity are listed apart. Calls of active or inactive are those of the source. Unless noted, how the calls were made is not given here.

How the values were obtained:
[1] = antimalarial activity against Dd2 strain (AID 2302;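 active means growth inhibition above 50% at the single 2 µM test dose, taken to imply half-maximal potency below 2 µM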;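 further: 0% = DMSO untreated growth and 100% = chloroquine plus artemisinin killed control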); conditions: P. falciparum Dd2 in RBCs, LDH growth readout, 72 h; at 2 µM; active compounds read high
[2] = human hepatoma cell viability loss – ATP luminescence, cytotoxicity control for P. falciparum antimalarial project, primary screen (AID 2303;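 active means inhibition above 50%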;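 further: 0% = DMSO wells and 100% = digitonin-killed cells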); conditions: HepG2 viability, 24-48 h, at 10 µM, active compounds read high
[3] = target: L-lactate dehydrogenase (Plasmodium falciparum (isolate CDC / Honduras)) (UniProt Q27743); test: PfLDH activity inhibition – cell lysate, 3D7 strain, counter-screen for P. falciparum growth inhibition project (AID 2304);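 further: 0% = vehicle and 100% = reference inhibitor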; conditions: P. falciparum 3D7 crude extract, LDH APAD/NBT absorbance; at 2 µM; active compounds read high
[4] = inhibition of 3D7 malaria parasite growth – strain 3D7 (AID 2306);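 further: 0% = DMSO wells and 100% = chloroquine plus artemisinin control wells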; conditions: P. falciparum 3D7 erythrocytic growth, LDH absorbance, 72 h; at 2 µM; active compounds read high
[5] = target: Calcium-dependent protein kinase 1 (Plasmodium falciparum (isolate 3D7)) (UniProt P62344); test: PfCDPK1 kinase inhibitors, biochemical, TCAMS library (AID 1159585; cut-off not given, nearly all actives have IC50 up to about 0.98 µM;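 further: inhibitors leave more ATP so luminescence rises with inhibition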); conditions: recombinant PfCDPK1, Kinase-Glo ATP depletion luminescence
[6] = target: Plasmodium falciparum protein kinase 6 (PK6, PF3D7_1337100) (UniProt Q8IDW1); test: PfPK6 kinase inhibitors, biochemical, TCAMS library (AID 1159586); conditions: recombinant PfPK6, Kinase-Glo ATP depletion luminescence
[7] = target: Protein kinase 7 (PK7), Plasmodium falciparum 3D7 (PF3D7_0213400) (UniProt Q7YTF7); test: inhibition of Plasmodium PK7 catalytic activity – biochemical, TCAMS antimalarial set, Kinase-Glo luminescence (AID 1159587); conditions: recombinant PfPK7, Kinase-Glo ATP depletion luminescence
[8] = target: Calcium-dependent protein kinase 4 (Plasmodium falciparum (isolate 3D7)) (UniProt Q8IBS5); test: PfCDPK4 kinase inhibitors, biochemical, TCAMS library (AID 1159588; cut-off not given, nearly all actives have IC50 up to about 0.91 µM); conditions: recombinant PfCDPK4, Kinase-Glo ATP depletion luminescence
Sequence of Calcium-dependent protein kinase 4 (Plasmodium falciparum (isolate 3D7)) (Q8IBS5 whole entry, looked up): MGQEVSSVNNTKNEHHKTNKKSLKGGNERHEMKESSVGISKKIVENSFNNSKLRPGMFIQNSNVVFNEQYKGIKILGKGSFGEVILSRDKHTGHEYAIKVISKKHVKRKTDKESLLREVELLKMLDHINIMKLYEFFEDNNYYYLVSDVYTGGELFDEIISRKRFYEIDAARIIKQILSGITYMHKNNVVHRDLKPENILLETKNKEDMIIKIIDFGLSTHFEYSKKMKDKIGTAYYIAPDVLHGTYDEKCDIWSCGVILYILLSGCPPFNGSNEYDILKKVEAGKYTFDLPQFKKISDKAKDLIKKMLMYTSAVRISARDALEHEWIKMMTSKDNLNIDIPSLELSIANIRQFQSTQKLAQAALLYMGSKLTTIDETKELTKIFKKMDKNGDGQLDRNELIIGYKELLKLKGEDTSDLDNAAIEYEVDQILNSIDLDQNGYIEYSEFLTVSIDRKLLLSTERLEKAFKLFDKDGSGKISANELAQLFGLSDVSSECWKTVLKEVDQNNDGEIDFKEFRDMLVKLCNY

Sequence of Calcium-dependent protein kinase 1 (Plasmodium falciparum (isolate 3D7)) (P62344 whole entry, looked up): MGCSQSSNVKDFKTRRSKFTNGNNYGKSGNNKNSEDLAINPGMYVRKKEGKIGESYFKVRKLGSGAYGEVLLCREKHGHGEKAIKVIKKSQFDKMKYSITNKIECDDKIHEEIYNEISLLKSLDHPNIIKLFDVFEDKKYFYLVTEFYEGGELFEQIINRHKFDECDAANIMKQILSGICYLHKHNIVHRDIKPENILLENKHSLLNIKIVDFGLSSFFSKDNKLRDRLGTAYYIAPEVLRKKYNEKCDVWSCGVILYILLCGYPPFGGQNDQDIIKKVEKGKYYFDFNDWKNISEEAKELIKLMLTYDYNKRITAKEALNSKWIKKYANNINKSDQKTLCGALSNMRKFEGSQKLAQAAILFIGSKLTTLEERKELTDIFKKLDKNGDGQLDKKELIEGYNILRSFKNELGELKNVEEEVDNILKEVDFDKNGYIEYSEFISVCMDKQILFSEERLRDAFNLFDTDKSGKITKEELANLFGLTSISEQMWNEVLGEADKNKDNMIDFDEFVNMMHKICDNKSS
Sequence of Protein kinase 7 (PK7), Plasmodium falciparum 3D7 (PF3D7_0213400) (Q7YTF7 1-343): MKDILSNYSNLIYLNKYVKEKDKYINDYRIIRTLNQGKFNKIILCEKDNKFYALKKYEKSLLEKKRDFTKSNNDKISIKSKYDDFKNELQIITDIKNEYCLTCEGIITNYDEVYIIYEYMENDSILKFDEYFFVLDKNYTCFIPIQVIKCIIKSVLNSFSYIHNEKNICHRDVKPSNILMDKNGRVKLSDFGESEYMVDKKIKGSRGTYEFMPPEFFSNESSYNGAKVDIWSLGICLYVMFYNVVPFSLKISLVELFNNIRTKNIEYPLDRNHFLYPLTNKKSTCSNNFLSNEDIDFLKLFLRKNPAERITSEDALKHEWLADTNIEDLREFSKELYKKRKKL
Sequence of Plasmodium falciparum protein kinase 6 (PK6, PF3D7_1337100) (Q8IDW1 1-305): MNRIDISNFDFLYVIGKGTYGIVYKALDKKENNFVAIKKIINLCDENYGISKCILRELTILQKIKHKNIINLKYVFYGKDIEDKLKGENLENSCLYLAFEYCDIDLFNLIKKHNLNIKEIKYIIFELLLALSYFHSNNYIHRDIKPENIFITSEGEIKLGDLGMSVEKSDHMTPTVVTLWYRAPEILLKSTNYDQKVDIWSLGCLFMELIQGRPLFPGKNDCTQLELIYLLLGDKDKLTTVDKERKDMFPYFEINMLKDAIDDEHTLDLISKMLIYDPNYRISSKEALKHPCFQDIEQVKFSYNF
Sequence of L-lactate dehydrogenase (Plasmodium falciparum (isolate CDC / Honduras)) (Q27743 whole entry, looked up): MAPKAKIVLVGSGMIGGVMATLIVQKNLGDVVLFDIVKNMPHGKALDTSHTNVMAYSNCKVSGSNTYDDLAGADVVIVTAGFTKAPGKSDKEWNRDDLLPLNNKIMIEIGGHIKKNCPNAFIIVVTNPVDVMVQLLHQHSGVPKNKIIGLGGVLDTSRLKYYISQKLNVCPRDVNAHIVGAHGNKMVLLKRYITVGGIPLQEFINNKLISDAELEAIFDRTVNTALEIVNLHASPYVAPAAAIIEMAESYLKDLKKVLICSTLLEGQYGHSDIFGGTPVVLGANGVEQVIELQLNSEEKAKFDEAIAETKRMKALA

O=C(NCCNc1ccnc2cc(Cl)ccc12)c1ccccc1F
active: growth inhibition [1] 98% | growth inhibition [4] 99%
inactive: inhibition [2] 30% | inhibition [3] 0% | outcome [5] | outcome [6] | outcome [7] | outcome [8]

O=S(=O)(Nc1cccc(CCN2CCC(N3CCCCC3)CC2)c1)c1ccc(Oc2ccccc2)nc1
active: growth inhibition [4] 99%
inactive: growth inhibition [1] -4% | inhibition [2] 8% | inhibition [3] -2% | outcome [5] | outcome [6] | outcome [7] | outcome [8]

COc1ccc(Cl)cc1N1CCN(CCCNC(=O)c2ccc(-c3nc4cc(Cl)c(C)cc4[nH]3)s2)CC1
inactive: inhibition [2] -1% | inhibition [3] 1% | outcome [5] | outcome [6] | outcome [7] | outcome [8]
active: growth inhibition [1] 97% | growth inhibition [4] 102%

Cc1ccc2c(Cc3cnc(N)nc3N)cc(C)c(N)c2n1
active: growth inhibition [1] 92% | growth inhibition [4] 91%
inactive: inhibition [2] -19% | inhibition [3] -2% | outcome [5] | outcome [6] | outcome [7] | outcome [8]

COc1cc2nc(NCC3CCCO3)n3nc(-c4ccccc4)nc3c2cc1OC (stereo not drawn)
inactive: inhibition [2] -9% | inhibition [3] -7% | outcome [5] | outcome [6] | outcome [7] | outcome [8]
active: growth inhibition [1] 97% | growth inhibition [4] 92%

COc1ccc(N2CCc3c(-c4cccc5cnccc45)cc(C)nc32)c(C)c1
active: growth inhibition [4] 96%
inactive: growth inhibition [1] -12% | inhibition [2] 20% | inhibition [3] 0% | outcome [5] | outcome [6] | outcome [7] | outcome [8]

COc1ccccc1N1CCN(Cc2c(O)ccc3cc(Br)ccc23)CC1
inactive: inhibition [2] 8% | inhibition [3] 2% | outcome [5] | outcome [6] | outcome [7] | outcome [8]
active: growth inhibition [1] 75% | growth inhibition [4] 89%

COc1ccc2c(NN=Cc3ccc(F)cc3)ccnc2c1
active: growth inhibition [1] 99% | growth inhibition [4] 100%
inactive: inhibition [2] 14% | inhibition [3] -4% | outcome [5] | outcome [6] | outcome [7] | outcome [8]

CN(C)c1ccc(-c2csc(C(=O)NC3CCN(Cc4ccc(C(C)(C)C)cc4)C3)c2)cc1 (stereo not drawn)
inactive: inhibition [2] 26% | inhibition [3] -1% | outcome [5] | outcome [6] | outcome [7] | outcome [8]
active: growth inhibition [1] 50% | growth inhibition [4] 99%

Cc1ccc(C2CCN(CCCCNC(=O)c3ccc(-c4ccc(C#N)cc4)cc3)CC2)c(O)c1
active: growth inhibition [1] 90% | growth inhibition [4] 100%
inactive: inhibition [2] 45% | inhibition [3] -3% | outcome [5] | outcome [6] | outcome [7] | outcome [8]

CC(C)CCNCc1ccc(OCc2ccccc2COc2ccc(CNCCC(C)C)cc2I)c(I)c1
active: growth inhibition [1] 78% | inhibition [2] 99% | growth inhibition [4] 101%
inactive: inhibition [3] 0% | outcome [5] | outcome [6] | outcome [7] | outcome [8]

CCN(CC)Cc1ccc2c(=O)cc(CCc3cccc(F)c3F)n(CC(=O)N(Cc3ccc(-c4ccc(C(F)(F)F)cc4)cc3)C(C)C)c2c1
active: growth inhibition [1] 63% | inhibition [2] 82% | growth inhibition [4] 102%
inactive: inhibition [3] -6% | outcome [5] | outcome [6] | outcome [7] | outcome [8]

CC(=O)Nc1ccc2[nH]cc(C3CCN(CC4CCC(NC(=O)/C=C/c5ccccc5Cl)CC4)CC3)c2n1 (stereo not drawn)
inactive: inhibition [2] 16% | inhibition [3] -1% | outcome [5] | outcome [6] | outcome [7] | outcome [8]
active: growth inhibition [1] 79% | growth inhibition [4] 101%

O=C(c1cccs1)N(Cc1cccc(-c2ccc(CNCCc3ccccc3)cc2)c1)C1CCN(Cc2ccccc2)CC1
inactive: inhibition [2] 3% | inhibition [3] -3% | outcome [5] | outcome [6] | outcome [7] | outcome [8]
active: growth inhibition [1] 76% | growth inhibition [4] 95%

COc1ccc(NC(=O)/C=C/c2cc(Br)ccc2F)cc1OCCN(C(C)C)C(C)C
inactive: growth inhibition [1] 14% | inhibition [2] 22% | inhibition [3] -3% | outcome [5] | outcome [6] | outcome [7] | outcome [8]
active: growth inhibition [4] 100%

NS(=O)(=O)c1ccc(CNC(=O)c2cnc3c(O)cccc3c2Nc2cccc(NC(=O)c3ccc(Cl)c(Cl)c3)c2)cc1
inactive: growth inhibition [1] 35% | inhibition [3] -1% | outcome [5] | outcome [6] | outcome [7] | outcome [8]
active: inhibition [2] 56% | growth inhibition [4] 97%

C#CCN(Cc1ccc2nc(N)[nH]c(=O)c2c1)c1ccc(C(=O)N[C@@H](CCC(=O)O)C(=O)O)cc1
active: growth inhibition [1] 96% | growth inhibition [4] 95%
inactive: inhibition [2] 45% | inhibition [3] 3% | outcome [5] | outcome [6] | outcome [7] | outcome [8]

CC(=O)c1cccc(NC(=O)NC2CCN(c3ccnc(Nc4ccc(F)cc4)n3)C2)c1 (stereo not drawn)
active: growth inhibition [1] 94% | growth inhibition [4] 99%
inactive: inhibition [2] 10% | inhibition [3] -2% | outcome [5] | outcome [6] | outcome [7] | outcome [8]

Cc1cc(NC(=O)c2ccco2)ccc1OC1CCN(Cc2ccc(F)cc2)C1 (stereo not drawn)
active: growth inhibition [1] 92% | growth inhibition [4] 96%
inactive: inhibition [2] 5% | inhibition [3] 5% | outcome [5] | outcome [6] | outcome [7] | outcome [8]

Cc1[nH]c(C)c(-c2ccc(-c3ccccc3C(F)(F)F)nc2)c(=O)c1Br
inactive: inhibition [2] -3% | inhibition [3] -3% | outcome [5] | outcome [6] | outcome [7] | outcome [8]
active: growth inhibition [1] 96% | growth inhibition [4] 97%

O=C(/C=C/c1ccccc1Cl)Nc1ccc(Br)c(OCCN2CCC(O)(c3ccccc3)CC2)c1
active: growth inhibition [1] 85% | growth inhibition [4] 101%
inactive: inhibition [2] 39% | inhibition [3] 0% | outcome [5] | outcome [6] | outcome [7] | outcome [8]

O=S(=O)(Nc1ccc(CCN2CCCCC2CCN2CCCC2)cc1)c1ccc(-c2ccccc2)cc1 (stereo not drawn)
active: growth inhibition [4] 98%
inactive: growth inhibition [1] 18% | inhibition [2] 18% | inhibition [3] -1% | outcome [5] | outcome [6] | outcome [7] | outcome [8]

FC(F)(F)c1ccc2nc(-c3ccc(-c4cccc(CNCCN5CCNCC5)c4)s3)[nH]c2c1
inactive: growth inhibition [1] 39% | inhibition [2] 22% | inhibition [3] 5% | outcome [5] | outcome [6] | outcome [7] | outcome [8]
active: growth inhibition [4] 91%

Cc1cc(N[C@@H](CC(C)C)C(=O)NCCOc2ccccc2)nc(NCCc2ccc(F)cc2)n1
active: growth inhibition [1] 54% | growth inhibition [4] 95%
inactive: inhibition [2] 25% | inhibition [3] 1% | outcome [5] | outcome [6] | outcome [7] | outcome [8]

Cc1cccn2c(=O)c3cc(C(=O)NC(C)c4ccccc4)c(=N)n(CCN4CCOCC4)c3nc12 (stereo not drawn)
inactive: growth inhibition [1] 5% | inhibition [2] 6% | inhibition [3] 4% | outcome [5] | outcome [6] | outcome [7] | outcome [8]
active: growth inhibition [4] 101%

FC(F)(F)c1ccc2nc(-c3ccc(-c4ccc(CNCc5cnn(-c6ccccc6)n5)cc4)cc3)[nH]c2c1
active: growth inhibition [1] 76% | growth inhibition [4] 100%
inactive: inhibition [2] 35% | inhibition [3] -1% | outcome [5] | outcome [6] | outcome [7] | outcome [8]

O=C(NC1CCCc2ccccc21)C1CCCN(C(=O)c2ccc(O)c(-c3ccc(Cl)c(Cl)c3)c2)C1 (stereo not drawn)
active: growth inhibition [1] 54% | growth inhibition [4] 88%
inactive: inhibition [2] -3% | inhibition [3] -8% | outcome [5] | outcome [6] | outcome [7] | outcome [8]

COc1cc2c(cc1S(=O)(=O)c1ccc(NC(=O)c3cccc(C(F)(F)F)c3)cc1)CCN(C)CC2
inactive: growth inhibition [1] 25% | inhibition [2] 18% | inhibition [3] 3% | outcome [5] | outcome [6] | outcome [7] | outcome [8]
active: growth inhibition [4] 92%

COc1cc2c(C3CCN(CC4CCN(C(=O)/C=C/c5ccc(Cl)c(Cl)c5)CC4)CC3)c[nH]c2cn1
active: growth inhibition [1] 88% | growth inhibition [4] 101%
inactive: inhibition [2] 27% | inhibition [3] -1% | outcome [5] | outcome [6] | outcome [7] | outcome [8]

O=C(Nc1ccc(Cn2ncc(N3CCCNCC3)c(Cl)c2=O)cc1)Nc1cc(F)cc(C(F)(F)F)c1
active: growth inhibition [4] 101%
inactive: growth inhibition [1] 44% | inhibition [2] 35% | inhibition [3] 4% | outcome [5] | outcome [6] | outcome [7] | outcome [8]

COc1ccc(CNC2CCN(C)CC2)cc1-c1ccc(S(=O)(=O)NCCc2ccccn2)s1
inactive: growth inhibition [1] 12% | inhibition [2] 6% | inhibition [3] 3% | outcome [5] | outcome [6] | outcome [7] | outcome [8]
active: growth inhibition [4] 100%

O=C(/C=C/c1ccc(Cl)c(Cl)c1)NCC[C@@H]1C[C@H]1CCN1CCC(c2c[nH]c3ccccc23)CC1
inactive: growth inhibition [1] 22% | inhibition [3] -8% | outcome [5] | outcome [6] | outcome [7] | outcome [8]
active: inhibition [2] 98% | growth inhibition [4] 96%

Brc1cc(Br)c2c(c1)C(NCCCNC1CCNc3c(Br)cc(Br)cc31)CCN2 (stereo not drawn)
active: growth inhibition [4] 98%
inactive: growth inhibition [1] 25% | inhibition [2] 18% | inhibition [3] -1% | outcome [5] | outcome [6] | outcome [7] | outcome [8]

O=C(/C=C/c1ccc(Cl)cc1Cl)NCCCCCN1CCC(c2c[nH]c3ccccc23)CC1
active: inhibition [2] 95% | growth inhibition [4] 99%
inactive: growth inhibition [1] 9% | inhibition [3] 1% | outcome [5] | outcome [6] | outcome [7] | outcome [8]

O=C(c1cccc(-c2ccc(-c3nc4ccc(C(F)(F)F)cc4[nH]3)cc2)c1)N1CCCCC1CN1CCC(O)C1 (stereo not drawn)
inactive: inhibition [2] 19% | inhibition [3] 4% | outcome [5] | outcome [6] | outcome [7] | outcome [8]
active: growth inhibition [1] 101% | growth inhibition [4] 92%

Cc1cc(OCCCN2CCC(NS(=O)(=O)c3ccc(Cl)c(Cl)c3)C2)c2ccccc2n1 (stereo not drawn)
inactive: growth inhibition [1] 37% | inhibition [2] 28% | inhibition [3] 1% | outcome [5] | outcome [6] | outcome [7] | outcome [8]
active: growth inhibition [4] 87%
